Among the test systems are MOLT-4 leukemia; SR leukemia; RPMI-8226 leukemia; OVCAR-8 ovarian; OVCAR-5 ovarian; OVCAR-4 ovarian; SK-OV-3 ovarian; IGROV1 ovarian; OVCAR-3 ovarian; HS 578T breast; NCI/ADR-RES ovarian; T-47D breast; BT-549 breast; MDA-MB-435 melanoma; SW-620 colon; MCF7 breast; HCT-116 colon; HCC-2998 colon; KM12 colon.
What all share (assay): NCI-60 one-dose screen, 48 h (100 = growth as untreated, 0 = no growth, -100 = all killed)
What all share (details): 10 µM unless noted

Compounds without any hit were thinned out: in the full panel of roughly 83,000, 20% have a hit.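 48-hour exposure, single concentration, 96-well plates; percent growth endpoint where 0 means no net growth. Active: below 10.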 Values without a mark were called inactive. Active and inactive are the calls of the source.

The source of these data is PubChem BioAssay (NCI).

Regarding `O=C(CC1(O)C(=O)Nc2ccc(Br)cc21)c1ccc(C(=O)NCC2CCC3(CC2)OOC2(CCCCC2)OO3)cc1` (stereo not drawn), the growth is -29.4% (active) with MOLT-4 leukemia; -38.7% (active) with SR leukemia; -27.4% (active) in the experiment with RPMI-8226 leukemia; 41.7% with OVCAR-8 ovarian; 95.8% in the experiment on OVCAR-5 ovarian; 48.7% with OVCAR-4 ovarian. The growth in the experiment on SK-OV-3 ovarian was 70.6%; in the experiment on IGROV1 ovarian, 14.8%; in the experiment with OVCAR-3 ovarian, 8.92% (active); in the experiment with HS 578T breast, 62.9%; with NCI/ADR-RES ovarian, 64.6%; with T-47D breast, 14.7%. The growth is 63.6% in the experiment on BT-549 breast; 36.1% in the experiment with MDA-MB-435 melanoma; -12.5% (active) in the experiment on SW-620 colon; 32.5% in the experiment with MCF7 breast; 38.9% in the experiment on HCT-116 colon; 99.7% in the experiment with HCC-2998 colon. The growth in the experiment with KM12 colon was 31.6%.
As to `[Cl][Hg][c]1cc(Br)cc(Br)c1`, the growth is 0.93% (active) in the experiment on MOLT-4 leukemia; -16.6% (active) in the experiment on SR leukemia; 23% in the experiment on RPMI-8226 leukemia; 70.4% in the experiment with OVCAR-8 ovarian; 118% in the experiment with OVCAR-5 ovarian; 48.5% with OVCAR-4 ovarian. The growth in the experiment with SK-OV-3 ovarian is 86.3%; in the experiment with IGROV1 ovarian it was 16.5%; in the experiment on OVCAR-3 ovarian, -7.88% (active); in the experiment on HS 578T breast it was 30.3%; in the experiment with NCI/ADR-RES ovarian, 81.1%; in the experiment with T-47D breast, 27.5%. The growth in the experiment with BT-549 breast was 48%; in the experiment on MDA-MB-435 melanoma, 58.2%; in the experiment on SW-620 colon, 29%; with MCF7 breast, 15.1%; in the experiment with HCT-116 colon, 64%; in the experiment on HCC-2998 colon, 85.4%. Further, the growth with KM12 colon was 70.4%.
For the molecule `COc1ccc(/C=C\c2cc(OC)c(OC)c(OC)c2)cc1OCC(=O)Nc1nc2ccc(F)cc2s1`, the growth with MOLT-4 leukemia was 12.5%; in the experiment with SR leukemia, 13.8%; in the experiment on RPMI-8226 leukemia, 48.3%; in the experiment on OVCAR-8 ovarian, 29.2%; with OVCAR-5 ovarian it was 92.4%; in the experiment with OVCAR-4 ovarian, 51.1%. Further, the growth in the experiment on SK-OV-3 ovarian was 61.2%; in the experiment with IGROV1 ovarian it was 17%; in the experiment with OVCAR-3 ovarian it was 48.2%; with HS 578T breast, 33.8%; in the experiment with NCI/ADR-RES ovarian, 20.2%; with T-47D breast, 38.3%. Also, the growth with BT-549 breast was 53.7%; in the experiment on MDA-MB-435 melanoma, 15.5%; with SW-620 colon it was 42.4%; in the experiment on MCF7 breast, 17.1%; with HCT-116 colon, 17.5%; in the experiment on HCC-2998 colon it was 72%. Further, the growth in the experiment with KM12 colon was 42.1%.
For the molecule `C/C(=C\c1ccn(-c2ccccc2N)n1)[C@@H]1C[C@@H]2O[C@]2(C)CCC[C@H](C)[C@H](O)[C@@H](C)C(=O)C(C)(C)[C@@H](O)CC(=O)O1`, the growth was 12.4% in the experiment on MOLT-4 leukemia; 17.4% in the experiment with SR leukemia; 15.3% in the experiment on RPMI-8226 leukemia; 26.2% in the experiment with OVCAR-8 ovarian; 31.6% in the experiment with OVCAR-5 ovarian; 51.2% in the experiment on OVCAR-4 ovarian. Further, the growth is 40.2% in the experiment with SK-OV-3 ovarian; 41.5% with IGROV1 ovarian; -2.9% (active) in the experiment on OVCAR-3 ovarian; 7.14% (active) in the experiment with HS 578T breast; -4.02% (active) in the experiment on NCI/ADR-RES ovarian; 36.4% with T-47D breast. In addition, the growth was 15% in the experiment on BT-549 breast; -46.6% (active) with MDA-MB-435 melanoma; 38.3% in the experiment with SW-620 colon; 18.6% in the experiment with MCF7 breast; 12.1% in the experiment on HCT-116 colon; 3.48% (active) in the experiment with HCC-2998 colon. Also, the growth in the experiment with KM12 colon was 14.6%.
Regarding `O=[N+]([O-])c1cnc[nH]1`, the growth in the experiment on MOLT-4 leukemia was 114%; in the experiment on SR leukemia, 117%; in the experiment with RPMI-8226 leukemia it was 107%; with OVCAR-8 ovarian, 109%; with OVCAR-5 ovarian, 108%; in the experiment on OVCAR-4 ovarian, 114%. Also, the growth was 110% with SK-OV-3 ovarian; 127% in the experiment on IGROV1 ovarian; 112% in the experiment on OVCAR-3 ovarian; 106% in the experiment with HS 578T breast; 104% in the experiment on NCI/ADR-RES ovarian; 117% in the experiment with T-47D breast. In addition, the growth with BT-549 breast is 112%; with MDA-MB-435 melanoma, 105%; in the experiment with SW-620 colon, 104%; in the experiment with MCF7 breast, 94.8%; in the experiment on HCT-116 colon, 106%; in the experiment with HCC-2998 colon, 102%. The growth in the experiment with KM12 colon is 107%.
For the molecule `COc1ccc(/C(C)=C(\c2ccc(OCCN3CCOCC3)cc2)c2ccc(OC(=O)Cc3ccccc3)cc2)cc1`, the growth was 104% in the experiment with MOLT-4 leukemia; 112% in the experiment on SR leukemia; 84.6% with RPMI-8226 leukemia; 100% in the experiment on OVCAR-8 ovarian; 104% in the experiment on OVCAR-5 ovarian; 106% in the experiment with OVCAR-4 ovarian. Further, the growth was 97.6% in the experiment with SK-OV-3 ovarian; 113% in the experiment on IGROV1 ovarian; 101% in the experiment with OVCAR-3 ovarian; 110% in the experiment with HS 578T breast; 102% with NCI/ADR-RES ovarian; 65.4% in the experiment with T-47D breast. Moreover, the growth with BT-549 breast was 108%; in the experiment on MDA-MB-435 melanoma it was 107%; in the experiment with SW-620 colon, 111%; in the experiment with MCF7 breast it was 71.7%; with HCT-116 colon, 104%; in the experiment on HCC-2998 colon, 102%. Besides, the growth in the experiment with KM12 colon is 103%.
In the case of `OCc1ccc2c(c1)OCO2`, the growth with MOLT-4 leukemia was 91.9%; in the experiment on SR leukemia, 95.5%; in the experiment on RPMI-8226 leukemia, 102%; with OVCAR-8 ovarian it was 95.7%; in the experiment on OVCAR-5 ovarian it was 97%; with OVCAR-4 ovarian, 101%. For the same molecule, the growth in the experiment on SK-OV-3 ovarian was 95.6%; with IGROV1 ovarian, 106%; with OVCAR-3 ovarian, 107%; with HS 578T breast it was 97.1%; with NCI/ADR-RES ovarian, 105%; in the experiment with T-47D breast, 86.4%. The growth was 106% in the experiment with BT-549 breast; 102% in the experiment on MDA-MB-435 melanoma; 102% in the experiment with SW-620 colon; 93% in the experiment with MCF7 breast; 101% in the experiment with HCT-116 colon; 102% in the experiment on HCC-2998 colon. For the same molecule, the growth with KM12 colon was 103%.
